These results are taken from the supplement of paper PMC10338343.

± gives the standard deviation.
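Also: 1 nM active piRISC with 0.1 nM target library at 33 °C single turnover.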

The experiment concerns MILI (PIWIL2) piRISC loaded with piRNA #1 (26 nt). Put plainly: pre-steady-state target cleavage rate (min^-1); guide: piRNA #1 5'p-UGAGGUAGUAGGUUGUAUAGUAUCCA; MIWI and MILI are mouse PIWI proteins and EfPiwi is from a freshwater sponge; tags in brackets are library labels; higher = faster piRNA-guided slicing of the target. Conditions: auxiliary factor: 500 nM mouse GTSF1. In outline:
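A burst-and-steady-state fit was used to obtain the pre-steady-state cleavage rate. The input data were sequencing reads of uncleaved targets, normalised to depth and to weakly complementary targets, from a […] transcribed, DNA-blocked target RNA library mixed with 1 nM active affinity-purified piRISC holding one synthetic guide, with or without 500 nM GTSF1 partner protein, in HEPES–potassium acetate buffer at 33 °C for 0–8 or 0–960 min. Three trials were pooled and k3 was capped at 0.0001 min^-1.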
As for GGAGACCUAUCUAUACAACCUACUACGCUCA, the “pre-steady-state target cleavage rate” value is 0.229 ± 0.023.

Regarding GGAGACCUAACUAAACUACCUACUACCUCA, the “pre-steady-state target cleavage rate” value came to 0.0594 ± 0.017.

With GGAGACCUAUGAUUACGACCUACUACCUCA, the “pre-steady-state target cleavage rate” value came out at 0.00341 ± 0.003.

Take GGAGACCUUAGAUUACAACCUACUACCUCA: the “pre-steady-state target cleavage rate” value came out at 0.0208 ± 0.007.

With GGAGACCAUACUAUACUACCUACUACCACA, the “pre-steady-state target cleavage rate” value came to 0.217 ± 0.021.

For GGAGACCUAUGAAUACUACCUACAACCUCA, the “pre-steady-state target cleavage rate” value came to 0.00497 ± 0.0016.

As to GGAGACCUAUCUAUACAAGCUACAACCUCA, the “pre-steady-state target cleavage rate” value was found to be 0.169 ± 0.015.

For GGAGACCAUACUAUAGUUCCUACUACCUCA, the “pre-steady-state target cleavage rate” value is 0.156 ± 0.019.

With GGAGACCUAACUUUACAACCUACAACCUCA, the “pre-steady-state target cleavage rate” value turned out to be 0.0823 ± 0.027.

For the sequence GGAGACCAUACUAAACAACCUUCUACCUCA, the “pre-steady-state target cleavage rate” value was found to be 0.00805 ± 0.0035.

Take GGAGACCUAUGUAUACAAGGAACUACCUCA: the “pre-steady-state target cleavage rate” value is 0.00296 ± 0.0028.

With GGAGACCUAUGAUAUGUUCCUACUACCUGA, the “pre-steady-state target cleavage rate” value is less than 0.0001.

As to GGAGACCUAUGUAUACAACCUACUACAUCA, the “pre-steady-state target cleavage rate” value came out at 0.0269 ± 0.0059.

Turning to GGAGACCUAUGUAUUCAUCCUACUACCUCA, the “pre-steady-state target cleavage rate” value was 0.0771 ± 0.011.

Regarding GGAGACCUAUCUAAACAACCUUCUACCUCA, the “pre-steady-state target cleavage rate” value came to 0.00634 ± 0.0024.

GGAGAGGAUAACUAUACAACCUACUACCUCA: the “pre-steady-state target cleavage rate” value amounted to 0.0525 ± 0.0054.

GGAGACCUUUCUAAACAACCUACUACCUCA: the “pre-steady-state target cleavage rate” value was determined as 0.0629 ± 0.012.

Regarding GGAGACCUAACUAUACAACCUACUACGAGA, the “pre-steady-state target cleavage rate” value was 0.0403 ± 0.019.

With GGAGACCUAUGAUUACAUCCUACUUCCUCA, the “pre-steady-state target cleavage rate” value is 0.00764 ± 0.0027.

Regarding GGAGACCAUACUAUUCAACGUACUACCUCA, the “pre-steady-state target cleavage rate” value was 0.019 ± 0.0049.

For GGAGACCUAACUAUUCUACCUACUACCUCA, the “pre-steady-state target cleavage rate” value amounted to 0.104 ± 0.021.

As for GGAGACCUAUGAUAUGAUCCUACUACCACA, the “pre-steady-state target cleavage rate” value was less than 0.0001.

Turning to GGAGACCUUUCUAUACAACCUACUUCCUCA, the “pre-steady-state target cleavage rate” value was determined as 0.0321 ± 0.0062.

As to GGAGACCUAUGAAUACAACCUACUACAUCA, the “pre-steady-state target cleavage rate” value amounted to 0.00323 ± 0.0026.

For the sequence GGAGACCAUACUAUUCAUCCUACUACCUCA, the “pre-steady-state target cleavage rate” value is 0.271 ± 0.019.

Turning to GGAGACGAUACUAUAGAACCUACUACCUCA, the “pre-steady-state target cleavage rate” value came out at 0.184 ± 0.015.

On to GGAGACCUAACUAUAGAACCUACUACCACA, for which the “pre-steady-state target cleavage rate” value worked out at 0.0663 ± 0.019.

For the sequence GGAGACGAUAGUAUACAACCUACUACCUCA, the “pre-steady-state target cleavage rate” value is 0.147 ± 0.011.

In the case of GGAGACCUAUGAAUACAACCUACUAUCCUCA, the “pre-steady-state target cleavage rate” value amounted to 0.00841 ± 0.0026.

For GGAGACCUAUCUAUACAACCUAGAUCCUCA, the “pre-steady-state target cleavage rate” value stood at 0.0047 ± 0.0021.

Turning to GGAGACCUAAGAUUACAACCUACUACCUCA, the “pre-steady-state target cleavage rate” value is 0.0144 ± 0.0043.

Take GGAGACCUAUGAUAACAUCCUACUUCCUCA: the “pre-steady-state target cleavage rate” value is 0.00421 ± 0.0027.

GGAGACCUAUGAAUACAAGCUACUUCCUCA: the “pre-steady-state target cleavage rate” value amounted to 0.0166 ± 0.0043.

For GGAGACCUAACAUAACAACCUACUACCUCA, the “pre-steady-state target cleavage rate” value is 0.0321 ± 0.011.

For GGAGACCAUACUAUACAACCAACUUCCUCA, the “pre-steady-state target cleavage rate” value worked out at 0.00585 ± 0.003.

On to GGAGACCAUACUAUACAACCUACAUGCUCA, for which the “pre-steady-state target cleavage rate” value was 0.134 ± 0.028.

Consider GGAGACCUUACAAUACAACCAACUACCUCA, for which the “pre-steady-state target cleavage rate” value worked out at 0.00567 ± 0.0032.

In the case of GGAGACCUUACUAUACAACCUACUAUCCUCA, the “pre-steady-state target cleavage rate” value amounted to 0.194 ± 0.022.

Turning to GGAGACCUAUCUAUAGAACCUACUACGUCA, the “pre-steady-state target cleavage rate” value was 0.0269 ± 0.0089.

Take GGAGACGAUACUUUACAACCUUCUACCUCA: the “pre-steady-state target cleavage rate” value was 0.00805 ± 0.0018.
